Assay results: PubChem BioAssay (EPA / NIEHS)
Calls of active or inactive are those of the source. The calls were made as follows: active = hit-call score of the fitted dose curve at least 0.9, where 1 is the maximum; inactive = score below 0.9.

What was measured:
Conditions in all cases: mRNA level, 48 h; actives raise or lower the signal
[1] = read-out: growth arrest and DNA damage 45 (GADD45G), GADD45G (gene 10912); assay: LTEA_HepaRG_GADD45G: Life Technologies and Expression Analysis (LTEA) Assay for growth arrest and DNA damage 45 (GADD45G) using HepaRG (AID 2283499)
Procedure, shortened: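 Human hepatic HepaRG line treated 48 h with chemicals (eight concentrations, half-log steps from 100 uM); transcript induction or repression of GADD45G scored by qRT-PCR versus DMSO vehicle.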

[2] = read-out: Glutamate-cysteine ligase regulatory (GCLM), GCLM (gene 2730); assay: LTEA_HepaRG_GCLM: Life Technologies and Expression Analysis (LTEA) Assay for Glutamate-cysteine ligase regulatory (GCLM) using HepaRG (AID 2283500)
Procedure, shortened: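 Differentiated human HepaRG cells exposed 48 h in serum-free induction medium to 8-point half-log concentrations (top 100 uM, 0.5% DMSO), in duplicate. GCLM mRNA quantified by qRT-PCR, normalized to ACTB, GAPDH, POLR2A; bidirectional fitting versus DMSO.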

[3] = read-out: Glutathione S-transferase M3 (GSTM3), GSTM3 (gene 2947); assay: LTEA_HepaRG_GSTM3: Life Technologies and Expression Analysis (LTEA) Assay for Glutathione S-transferase M3 (GSTM3) using HepaRG (AID 2283501)
Procedure, shortened: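 Changes in GSTM3 expression, an oxidative-stress marker, were scored by bidirectional curve fitting against 0.5% DMSO vehicle. Human HepaRG cultures received chemicals for 48 h in duplicate, highest concentration 100 uM with half-log dilutions.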

[4] = read-out: Heat shock 70 kDa protein 1 (HSPA1A), gene 3303; assay: LTEA_HepaRG_HSPA1A: Life Technologies and Expression Analysis (LTEA) Assay for Heat shock 70 kDa protein 1 (HSPA1A) using HepaRG (AID 2283502)
Procedure, shortened: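 Differentiated human HepaRG cells in serum-free induction medium were exposed in duplicate for 48 h to eight concentrations (top 100 uM, half-log steps, 0.5% DMSO). HSPA1A mRNA was quantified by qRT-PCR, normalized to ACTB, GAPDH and POLR2A, and fitted bidirectionally against DMSO.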

[5] = read-out: 3-Hydroxy-3-Methylglutaryl-CoA Synthase 2 (HMGCS2), HMGCS2 (gene 3158); assay: LTEA_HepaRG_HMGCS2: Life Technologies and Expression Analysis (LTEA) Assay for 3-Hydroxy-3-Methylglutaryl-CoA Synthase 2 (HMGCS2) using HepaRG (AID 2283504)
Procedure, shortened: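 Expression of HMGCS2 in human HepaRG liver cells is measured by qRT-PCR 48 h after dosing (highest 100 uM, half-log series, 0.5% DMSO). Values come from bidirectional concentration-response fitting with DMSO as baseline.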

HGF (gene 3082) = assay: LTEA_HepaRG_HGF: Life Technologies and Expression Analysis (LTEA) Assay for Hepatocyte Growth Facto (HGF) using HepaRG (AID 2283505)
Procedure, shortened: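 Gain or loss of HGF mRNA in human HepaRG liver cells after 48 h chemical exposure; eight concentrations up to 100 uM with 0.5% DMSO vehicle, quantified by TaqMan qRT-PCR.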

[6] = read-out: Insulin Like Growth Factor 1 (IGF1), IGF1 (gene 3479); assay: LTEA_HepaRG_IGF1: Life Technologies and Expression Analysis (LTEA) Assay for Insulin Like Growth Factor 1 (IGF1) using HepaRG (AID 2283506)
Procedure, shortened: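 Differentiated human HepaRG cells were dosed for 48 h in serum-free induction medium with 0.5% DMSO, eight half-log concentrations up to 100 uM, in duplicate. IGF1 mRNA was quantified by qRT-PCR normalized to ACTB, GAPDH, POLR2A; bidirectional fitting versus DMSO.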

[7] = read-out: Intercellular Adhesion Molecule 1 (ICAM1), ICAM1 (gene 3383); assay: LTEA_HepaRG_ICAM1: Life Technologies and Expression Analysis (LTEA) Assay for Intercellular Adhesion Molecule 1 (ICAM1) using HepaRG (AID 2283507)
Procedure, shortened: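 Gain or loss of transcript in HepaRG hepatic cells is quantified by qRT-PCR after 48 h chemical exposure (up to 100 uM, half-log steps), with DMSO as baseline.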

[8] = read-out: Insulin-like growth factor-binding protein 1 (IGFBP1), IGFBP1 (gene 3484); assay: LTEA_HepaRG_IGFBP1: Life Technologies and Expression Analysis (LTEA) Assay for Insulin-like growth factor-binding protein 1 (IGFBP1) using HepaRG (AID 2283508)
Procedure, shortened: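 mRNA induction or loss was quantified by qRT-PCR after 48 h chemical exposure of human HepaRG cells, with 0.5% DMSO as vehicle and baseline. Concentration-response over eight points up to 100 uM.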

[9] = read-out: Interleukin 6 (IL6), IL6 (gene 3569); assay: LTEA_HepaRG_IL6: Life Technologies and Expression Analysis (LTEA) Assay for Interleukin 6 (IL6) using HepaRG (AID 2283509)
Procedure, shortened: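 Differentiated human HepaRG cells, plated 48 h then switched to serum-free induction medium, were exposed in duplicate for 48 h to eight half-log concentrations up to 100 uM in 0.5% DMSO. IL6 mRNA measured by qRT-PCR, normalized to ACTB/GAPDH/POLR2A.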

[10] = read-out: Interleukin 6 Receptor (IL6R), IL6R (gene 3570); assay: LTEA_HepaRG_IL6R: Life Technologies and Expression Analysis (LTEA) Assay for Interleukin 6 Receptor (IL6R) using HepaRG (AID 2283510);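 as to AC50: TaqMan qRT-PCR signal normalized to ACTB GAPDH and POLR2A housekeeping genes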
Procedure, shortened: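 Differentiated human HepaRG cells, plated 48 h then switched to serum-free induction medium, were dosed in duplicate for 48 h at eight half-log concentrations up to 100 uM in 0.5% DMSO. IL6R mRNA quantified by qRT-PCR, normalized to ACTB/GAPDH/POLR2A; bidirectional fit versus DMSO.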

[11] = read-out: Potassium channel subfamily K member 1 (KCNK1), KCNK1 (gene 3775); assay: LTEA_HepaRG_KCNK1: Life Technologies and Expression Analysis (LTEA) Assay for Potassium channel subfamily K member 1 (KCNK1) using HepaRG (AID 2283511)
Procedure, shortened: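 Differentiated human HepaRG cells in serum-free induction medium were exposed in duplicate for 48 h to 8 half-log concentrations up to 100 uM in 0.5% DMSO. KCNK1 mRNA was measured by TaqMan qRT-PCR, normalized to ACTB, GAPDH and POLR2A, and fitted bidirectionally versus DMSO.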

[12] = read-out: Keratin 19 (KRT19), KRT19 (gene 3880); assay: LTEA_HepaRG_KRT19: Life Technologies and Expression Analysis (LTEA) Assay for Keratin 19 (KRT19) using HepaRG (AID 2283512)
Procedure, shortened: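 Gene-expression endpoint in the human liver line HepaRG after 48 h exposure to up to 100 uM test chemical with 0.5% DMSO vehicle; KRT19 mRNA by qRT-PCR, analyzed bidirectionally versus DMSO.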

[13] = read-out: JUN Transcription Factor, JUN (gene 3725); assay: LTEA_HepaRG_JUN: Life Technologies and Expression Analysis (LTEA) Assay for JUN Transcription Factor using HepaRG (AID 2283513)
Procedure, shortened: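 Differentiated HepaRG cells were exposed to chemicals for 48 h in serum-free induction medium, 8 concentrations from 100 uM in half-log steps, 0.5% DMSO vehicle, in duplicate. JUN mRNA was quantified by TaqMan qRT-PCR, normalized to ACTB, GAPDH, POLR2A.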

[14] = read-out: Lipase C (LIPC), LIPC (gene 3990); assay: LTEA_HepaRG_LIPC: Life Technologies and Expression Analysis (LTEA) Assay for Lipase C (LIPC) using HepaRG (AID 2283514)
Procedure, shortened: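 Differentiated human HepaRG cells in serum-free induction medium were exposed in duplicate for 48 h to eight concentrations (top 100 uM, half-log steps, 0.5% DMSO). LIPC mRNA was quantified by TaqMan qRT-PCR, normalized to ACTB, GAPDH and POLR2A, with bidirectional fitting versus DMSO.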

[15] = read-out: Lipoprotein lipase (LPL), LPL (gene 4023); assay: LTEA_HepaRG_LPL: Life Technologies and Expression Analysis (LTEA) Assay for Lipoprotein lipase (LPL) using HepaRG (AID 2283515)
Procedure, shortened: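 Differentiated human HepaRG cells in serum-free induction medium were exposed in duplicate for 48 h to eight half-log concentrations (top 100 uM) in 0.5% DMSO. LPL mRNA was quantified by TaqMan qRT-PCR, normalized to ACTB, GAPDH and POLR2A.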

[16] = read-out: MicroRNA 122 (MIR122), gene 406906; assay: LTEA_HepaRG_MIR122: Life Technologies and Expression Analysis (LTEA) Assay for MicroRNA 122 (MIR122) using HepaRG (AID 2283516); also: the transcript read is the microRNA miR-122
Procedure, shortened: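 Differentiated human HepaRG cells were exposed 48 h in serum-free induction medium to eight half-log concentrations (top 100 uM, 0.5% DMSO). Transcript level was measured by TaqMan qRT-PCR, normalized to ACTB, GAPDH and POLR2A, and fitted bidirectionally versus DMSO.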

[17] = read-out: matrix metalloproteinase-10 (MMP10), MMP10 (gene 4319); assay: LTEA_HepaRG_MMP10: Life Technologies and Expression Analysis (LTEA) Assay for matrix metalloproteinase-10 (MMP10) using HepaRG (AID 2283517)
Procedure, shortened: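 HepaRG, collagen I, ~100,000 cells/well; serum-free induction medium; 48 h exposure, duplicate, 8-pt half-log to 100 uM, 0.5% DMSO. Readout: TaqMan qRT-PCR, normalized to ACTB/GAPDH/POLR2A; bidirectional fit vs DMSO.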

MYC, MYC (gene 4609) = assay: LTEA_HepaRG_MYC: Life Technologies and Expression Analysis (LTEA) Assay for MYC using HepaRG (AID 2283518)
Procedure, shortened: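 Cells are thawed, plated and cultured 48 h, then treated for 48 h with test chemicals (eight half-log concentrations from 100 uM, 0.5% DMSO vehicle). RNA is isolated and MYC expression quantified by qRT-PCR against three housekeeping genes.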

[18] = read-out: Hypoxia-inducible factor 1-alpha (Homo sapiens) (UniProt Q16665); assay: LTEA_HepaRG_HIF1A: Life Technologies and Expression Analysis (LTEA) Assay for Hypoxia-inducible factor 1 (HIF1A) Trancription factor using HepaRG (AID 2283503)
Procedure, shortened: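 HepaRG, 48 h exposure, 8-pt half-log series from 100 uM, 0.5% DMSO vehicle, duplicates. Readout: HIF1A transcript by qRT-PCR (Fluidigm array), housekeeping-normalised. Bidirectional curve fit vs DMSO baseline.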

Measured: AC50

Chain of Hypoxia-inducible factor 1-alpha (Homo sapiens) (Q16665 whole entry, looked up): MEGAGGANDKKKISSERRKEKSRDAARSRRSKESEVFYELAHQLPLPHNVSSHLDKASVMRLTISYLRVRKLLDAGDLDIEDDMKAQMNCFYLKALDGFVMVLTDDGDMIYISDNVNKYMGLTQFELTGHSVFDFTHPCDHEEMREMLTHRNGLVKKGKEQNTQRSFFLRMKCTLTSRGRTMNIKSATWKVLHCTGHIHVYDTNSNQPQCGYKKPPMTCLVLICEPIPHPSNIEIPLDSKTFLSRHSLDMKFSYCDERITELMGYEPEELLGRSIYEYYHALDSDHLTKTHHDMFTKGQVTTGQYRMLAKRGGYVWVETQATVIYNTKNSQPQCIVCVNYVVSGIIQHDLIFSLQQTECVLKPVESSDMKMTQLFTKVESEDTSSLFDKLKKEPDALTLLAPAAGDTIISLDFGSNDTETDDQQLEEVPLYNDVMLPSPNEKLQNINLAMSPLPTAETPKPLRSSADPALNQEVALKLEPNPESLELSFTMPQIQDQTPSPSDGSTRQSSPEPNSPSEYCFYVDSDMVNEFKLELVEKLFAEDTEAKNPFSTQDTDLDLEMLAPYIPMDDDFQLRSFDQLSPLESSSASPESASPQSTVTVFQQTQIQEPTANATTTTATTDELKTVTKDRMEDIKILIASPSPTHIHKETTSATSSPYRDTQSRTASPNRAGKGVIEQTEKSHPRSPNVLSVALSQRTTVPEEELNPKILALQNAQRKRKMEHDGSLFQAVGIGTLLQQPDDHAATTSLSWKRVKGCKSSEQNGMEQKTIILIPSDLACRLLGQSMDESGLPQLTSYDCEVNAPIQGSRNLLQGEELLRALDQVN

O=C(OCCCCCOC(=O)c1ccccc1)c1ccccc1
active: [2] 1.57 µM | [3] 1.62 µM | HGF (gene 3082) 2.12 µM | [6] 1.97 µM | [7] 3.24 µM | [8] 1.99 µM | [9] 1.02 µM | [10] 1.91 µM | [11] 2.57 µM | [13] 1.29 µM | [14] 2.1 µM | [15] 973 nM | [16] 449 nM | MYC, MYC (gene 4609) 2.26 µM
inactive: [1] | [4] | [5] | [12] | [17]

CCNc1cccc(C)c1
inactive: [1] | [2] | [3] | [4] | [5] | HGF (gene 3082) | [6] | [7] | [8] | [9] | [10] | [11] | [12] | [13] | [14] | [15] | [16] | [17] | MYC, MYC (gene 4609)

CCCCCCCC=O
inactive: [1] | [2] | [3] | [4] | [18] | [5] | HGF (gene 3082) | [6] | [7] | [8] | [9] | [10] | [11] | [13] | [14] | [15] | [16] | [17] | MYC, MYC (gene 4609)
active: [12] 1.32 µM
